Our source for the inhibition values is ChEMBL document CHEMBL1961873, “Compounds: GSK PKIS; Assays: Nanosyn kinase panel” (2012).

Usually inhibition stands for the change of the read-out against control, counted positive when it falls.

Assay [1] deals with T1, Inhibitor of nuclear factor kappa-B kinase subunit epsilon (Homo sapiens) (UniProt Q14164).
T1 sequence (whole entry): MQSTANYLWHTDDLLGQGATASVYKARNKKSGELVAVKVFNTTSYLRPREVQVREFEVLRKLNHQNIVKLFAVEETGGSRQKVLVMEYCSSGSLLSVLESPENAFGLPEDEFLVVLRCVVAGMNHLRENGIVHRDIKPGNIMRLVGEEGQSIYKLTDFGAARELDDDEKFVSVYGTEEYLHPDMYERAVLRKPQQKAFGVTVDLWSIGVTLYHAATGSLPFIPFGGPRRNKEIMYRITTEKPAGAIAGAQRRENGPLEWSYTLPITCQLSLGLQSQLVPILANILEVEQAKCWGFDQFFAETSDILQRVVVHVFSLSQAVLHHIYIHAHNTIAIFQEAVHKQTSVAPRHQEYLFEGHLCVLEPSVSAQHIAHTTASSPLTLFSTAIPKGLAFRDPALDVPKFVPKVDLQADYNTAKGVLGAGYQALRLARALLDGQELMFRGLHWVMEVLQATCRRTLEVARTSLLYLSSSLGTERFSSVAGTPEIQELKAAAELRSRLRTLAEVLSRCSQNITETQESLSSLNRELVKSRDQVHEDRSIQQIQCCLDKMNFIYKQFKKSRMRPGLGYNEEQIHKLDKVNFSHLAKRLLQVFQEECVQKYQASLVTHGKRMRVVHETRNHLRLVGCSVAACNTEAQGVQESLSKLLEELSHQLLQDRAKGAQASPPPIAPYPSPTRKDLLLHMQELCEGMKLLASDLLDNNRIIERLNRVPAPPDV
Conditions: at 1 µM.

The target of assay [2] is T2, Serine/threonine-protein kinase Nek1 (Homo sapiens) (UniProt Q96PY6).
T2 sequence (whole entry): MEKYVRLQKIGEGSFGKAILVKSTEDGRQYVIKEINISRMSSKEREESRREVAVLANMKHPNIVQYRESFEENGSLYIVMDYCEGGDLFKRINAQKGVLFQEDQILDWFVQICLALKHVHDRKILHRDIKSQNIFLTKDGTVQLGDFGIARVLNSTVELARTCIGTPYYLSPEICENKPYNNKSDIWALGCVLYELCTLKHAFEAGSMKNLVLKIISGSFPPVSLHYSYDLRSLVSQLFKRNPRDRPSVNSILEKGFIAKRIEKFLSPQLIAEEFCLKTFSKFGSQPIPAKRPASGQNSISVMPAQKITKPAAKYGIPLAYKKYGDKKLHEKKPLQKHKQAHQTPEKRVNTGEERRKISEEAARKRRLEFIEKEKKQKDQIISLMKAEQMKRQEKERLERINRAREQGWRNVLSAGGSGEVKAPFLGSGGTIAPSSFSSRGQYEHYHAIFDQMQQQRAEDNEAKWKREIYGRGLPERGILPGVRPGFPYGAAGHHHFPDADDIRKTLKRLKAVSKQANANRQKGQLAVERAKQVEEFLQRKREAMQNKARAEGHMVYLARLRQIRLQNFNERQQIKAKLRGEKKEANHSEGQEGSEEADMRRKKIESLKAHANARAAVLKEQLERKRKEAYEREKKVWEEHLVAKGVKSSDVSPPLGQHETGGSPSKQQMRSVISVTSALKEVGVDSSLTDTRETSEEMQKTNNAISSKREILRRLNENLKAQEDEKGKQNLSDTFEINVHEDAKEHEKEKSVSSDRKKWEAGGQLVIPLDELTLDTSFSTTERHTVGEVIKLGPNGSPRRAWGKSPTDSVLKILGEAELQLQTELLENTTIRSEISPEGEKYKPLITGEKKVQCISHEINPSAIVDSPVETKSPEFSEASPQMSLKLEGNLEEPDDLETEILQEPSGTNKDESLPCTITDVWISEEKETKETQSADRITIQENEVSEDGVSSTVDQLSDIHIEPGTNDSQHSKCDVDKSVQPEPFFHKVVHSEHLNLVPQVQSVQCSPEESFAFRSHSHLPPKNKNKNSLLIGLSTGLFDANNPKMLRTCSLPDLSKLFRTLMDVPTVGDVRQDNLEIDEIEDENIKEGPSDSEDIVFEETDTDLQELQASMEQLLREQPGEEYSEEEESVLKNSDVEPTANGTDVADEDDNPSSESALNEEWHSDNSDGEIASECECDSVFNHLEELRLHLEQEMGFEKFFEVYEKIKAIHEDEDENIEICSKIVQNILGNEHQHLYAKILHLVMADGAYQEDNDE
To be noted: at 0.1 µM.

Assay [3] concerns the target T2, Serine/threonine-protein kinase Nek1 (Homo sapiens). To be noted: at 1 µM.
For assay [4], the target named is T3, Serine/threonine-protein kinase Nek2 (Homo sapiens) (UniProt P51955).
T3 sequence (whole entry): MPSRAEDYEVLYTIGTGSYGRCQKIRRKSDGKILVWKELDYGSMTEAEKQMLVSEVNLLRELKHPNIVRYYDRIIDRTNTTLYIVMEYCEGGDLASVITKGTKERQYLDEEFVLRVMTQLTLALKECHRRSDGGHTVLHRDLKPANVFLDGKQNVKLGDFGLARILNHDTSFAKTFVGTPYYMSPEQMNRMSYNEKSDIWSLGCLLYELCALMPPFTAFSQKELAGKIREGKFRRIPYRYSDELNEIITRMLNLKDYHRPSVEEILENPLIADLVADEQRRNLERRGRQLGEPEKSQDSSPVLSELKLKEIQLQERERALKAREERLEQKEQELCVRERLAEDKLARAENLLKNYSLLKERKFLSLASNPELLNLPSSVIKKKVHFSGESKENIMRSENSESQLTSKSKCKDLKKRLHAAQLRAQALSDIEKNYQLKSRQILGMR
Conditions: at 0.1 µM.

Assay [5] concerns the target T3, Serine/threonine-protein kinase Nek2 (Homo sapiens). To be noted: at 1 µM.
The target of assay [6] is Serine/threonine-protein kinase Nek6 (Homo sapiens) (UniProt Q9HC98). Conditions: at 0.1 µM.
The target is the same in assay [7]. To be noted: at 1 µM.
The target in assay [8] is Serine/threonine-protein kinase Nek7 (Homo sapiens) (UniProt Q8TDX7). Conditions: at 0.1 µM.
The target is the same in assay [9]. Conditions: at 1 µM.
Assay [10] deals with T4, Serine/threonine-protein kinase Nek9 (Homo sapiens) (UniProt Q8TD19).
T4 sequence (whole entry): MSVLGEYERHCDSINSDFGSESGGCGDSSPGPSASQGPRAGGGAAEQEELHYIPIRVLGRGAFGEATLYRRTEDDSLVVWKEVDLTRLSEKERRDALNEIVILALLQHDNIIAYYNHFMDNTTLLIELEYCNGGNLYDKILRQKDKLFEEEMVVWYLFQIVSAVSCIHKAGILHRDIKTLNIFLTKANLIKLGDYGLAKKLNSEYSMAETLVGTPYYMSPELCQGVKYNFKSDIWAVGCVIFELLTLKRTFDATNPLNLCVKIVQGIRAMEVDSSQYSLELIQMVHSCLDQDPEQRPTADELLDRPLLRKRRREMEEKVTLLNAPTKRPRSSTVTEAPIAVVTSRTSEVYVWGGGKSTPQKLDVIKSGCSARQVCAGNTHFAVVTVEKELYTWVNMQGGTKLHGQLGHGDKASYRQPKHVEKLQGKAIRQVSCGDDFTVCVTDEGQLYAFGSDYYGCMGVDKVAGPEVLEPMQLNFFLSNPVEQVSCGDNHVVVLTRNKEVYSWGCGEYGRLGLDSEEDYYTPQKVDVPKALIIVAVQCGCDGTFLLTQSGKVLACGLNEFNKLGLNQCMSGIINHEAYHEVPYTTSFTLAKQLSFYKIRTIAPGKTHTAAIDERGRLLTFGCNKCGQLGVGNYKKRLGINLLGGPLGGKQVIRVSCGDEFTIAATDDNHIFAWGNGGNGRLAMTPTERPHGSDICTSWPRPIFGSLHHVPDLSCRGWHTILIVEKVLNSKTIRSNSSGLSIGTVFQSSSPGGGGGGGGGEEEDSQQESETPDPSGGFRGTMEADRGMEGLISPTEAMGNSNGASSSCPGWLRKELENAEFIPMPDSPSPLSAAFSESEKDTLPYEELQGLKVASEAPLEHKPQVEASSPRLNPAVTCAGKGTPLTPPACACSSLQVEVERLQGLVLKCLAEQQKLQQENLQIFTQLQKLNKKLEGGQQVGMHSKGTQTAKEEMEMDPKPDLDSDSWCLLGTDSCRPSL
Conditions: at 0.1 µM.

For assay [11], the target named is T4, Serine/threonine-protein kinase Nek9 (Homo sapiens). Conditions: at 1 µM.
Assay [12] concerns the target Serine/threonine-protein kinase PLK1 (Homo sapiens) (UniProt P53350). Conditions: at 0.1 µM.
Assay [13] has the same target. Conditions: at 1 µM.
Assay [14] deals with T5, Dual specificity protein kinase TTK (Homo sapiens) (UniProt P33981).
T5 sequence (whole entry): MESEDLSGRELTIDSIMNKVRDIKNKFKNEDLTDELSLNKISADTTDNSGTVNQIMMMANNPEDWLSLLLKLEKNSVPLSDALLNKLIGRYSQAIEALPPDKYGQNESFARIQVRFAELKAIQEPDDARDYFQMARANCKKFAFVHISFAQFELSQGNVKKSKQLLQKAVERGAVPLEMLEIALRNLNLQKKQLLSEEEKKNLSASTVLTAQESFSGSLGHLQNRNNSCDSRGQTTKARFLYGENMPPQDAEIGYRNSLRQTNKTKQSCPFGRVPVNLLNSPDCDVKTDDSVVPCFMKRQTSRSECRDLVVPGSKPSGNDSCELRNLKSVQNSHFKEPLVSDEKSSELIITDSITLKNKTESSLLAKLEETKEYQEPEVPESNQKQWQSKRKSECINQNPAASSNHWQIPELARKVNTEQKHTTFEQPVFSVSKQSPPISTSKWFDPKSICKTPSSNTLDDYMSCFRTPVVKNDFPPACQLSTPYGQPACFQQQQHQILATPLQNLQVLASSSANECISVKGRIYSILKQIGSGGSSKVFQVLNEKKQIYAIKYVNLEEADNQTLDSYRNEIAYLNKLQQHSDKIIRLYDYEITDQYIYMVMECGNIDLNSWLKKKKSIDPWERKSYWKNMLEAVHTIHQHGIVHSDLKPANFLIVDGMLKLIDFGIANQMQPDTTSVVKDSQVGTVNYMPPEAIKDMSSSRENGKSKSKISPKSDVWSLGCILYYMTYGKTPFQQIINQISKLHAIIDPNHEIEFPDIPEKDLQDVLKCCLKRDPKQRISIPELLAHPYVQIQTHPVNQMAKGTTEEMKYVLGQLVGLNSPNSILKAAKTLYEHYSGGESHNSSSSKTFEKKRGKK
To be noted: at 0.1 µM.

Assay [15] relates to T6, Receptor-type tyrosine-protein kinase FLT3 (Homo sapiens), P36888 [D835Y].
T6 sequence (whole entry): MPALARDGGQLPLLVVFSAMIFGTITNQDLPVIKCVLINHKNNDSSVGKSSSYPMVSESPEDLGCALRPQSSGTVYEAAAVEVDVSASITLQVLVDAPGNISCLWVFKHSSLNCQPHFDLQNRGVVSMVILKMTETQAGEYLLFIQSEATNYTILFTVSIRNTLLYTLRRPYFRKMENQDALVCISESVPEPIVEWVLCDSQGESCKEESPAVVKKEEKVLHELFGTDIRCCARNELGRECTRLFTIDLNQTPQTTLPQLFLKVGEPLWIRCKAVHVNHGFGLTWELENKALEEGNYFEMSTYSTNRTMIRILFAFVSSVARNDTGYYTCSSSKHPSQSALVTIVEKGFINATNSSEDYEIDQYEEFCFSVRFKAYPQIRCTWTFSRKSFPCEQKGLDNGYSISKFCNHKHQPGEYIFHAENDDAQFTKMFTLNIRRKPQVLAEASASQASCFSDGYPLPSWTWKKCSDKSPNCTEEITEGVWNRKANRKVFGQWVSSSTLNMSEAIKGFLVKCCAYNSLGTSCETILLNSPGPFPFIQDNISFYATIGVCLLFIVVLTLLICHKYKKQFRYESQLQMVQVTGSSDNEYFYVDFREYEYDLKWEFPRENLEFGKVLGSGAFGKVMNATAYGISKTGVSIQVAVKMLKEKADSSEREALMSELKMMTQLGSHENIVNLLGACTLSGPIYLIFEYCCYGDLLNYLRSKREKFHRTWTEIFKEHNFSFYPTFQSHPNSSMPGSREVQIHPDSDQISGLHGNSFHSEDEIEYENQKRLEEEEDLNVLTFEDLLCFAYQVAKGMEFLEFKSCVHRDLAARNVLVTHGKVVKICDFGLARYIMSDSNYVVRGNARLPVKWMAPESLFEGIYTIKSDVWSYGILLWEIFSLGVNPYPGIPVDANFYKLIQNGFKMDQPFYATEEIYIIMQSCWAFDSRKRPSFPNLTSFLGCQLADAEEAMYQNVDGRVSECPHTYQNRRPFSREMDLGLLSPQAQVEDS
Conditions: at 1 µM.

Assay [16] has as its target Vascular endothelial growth factor receptor 3 (Homo sapiens) (UniProt P35916). To be noted: at 0.1 µM.
Assay [17] shares this target. Conditions: at 1 µM.
The target in assay [18] is Macrophage colony-stimulating factor 1 receptor (Homo sapiens) (UniProt P07333). To be noted: at 0.1 µM.
Assay [19] has the same target. Conditions: at 1 µM.
Assay [20] deals with Tyrosine-protein kinase Fyn (Homo sapiens) (UniProt P06241). Conditions: at 0.1 µM.
Tyrosine-protein kinase Fyn (Homo sapiens), sequence (P06241 2-537 limits assumed): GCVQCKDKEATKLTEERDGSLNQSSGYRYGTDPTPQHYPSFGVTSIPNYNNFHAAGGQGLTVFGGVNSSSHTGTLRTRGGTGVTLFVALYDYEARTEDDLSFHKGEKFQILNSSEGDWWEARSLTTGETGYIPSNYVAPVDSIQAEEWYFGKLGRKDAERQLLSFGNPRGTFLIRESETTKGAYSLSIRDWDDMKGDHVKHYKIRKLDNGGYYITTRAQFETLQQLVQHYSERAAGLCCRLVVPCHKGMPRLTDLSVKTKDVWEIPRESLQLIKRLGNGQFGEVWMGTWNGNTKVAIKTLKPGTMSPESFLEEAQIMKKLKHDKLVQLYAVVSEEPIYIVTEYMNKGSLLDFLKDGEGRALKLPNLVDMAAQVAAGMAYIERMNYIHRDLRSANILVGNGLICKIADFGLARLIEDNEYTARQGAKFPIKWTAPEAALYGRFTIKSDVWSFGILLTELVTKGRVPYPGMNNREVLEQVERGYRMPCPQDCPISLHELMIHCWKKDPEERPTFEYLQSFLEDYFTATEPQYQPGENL

Vascular endothelial growth factor receptor 3 (Homo sapiens), sequence (P35916 whole entry): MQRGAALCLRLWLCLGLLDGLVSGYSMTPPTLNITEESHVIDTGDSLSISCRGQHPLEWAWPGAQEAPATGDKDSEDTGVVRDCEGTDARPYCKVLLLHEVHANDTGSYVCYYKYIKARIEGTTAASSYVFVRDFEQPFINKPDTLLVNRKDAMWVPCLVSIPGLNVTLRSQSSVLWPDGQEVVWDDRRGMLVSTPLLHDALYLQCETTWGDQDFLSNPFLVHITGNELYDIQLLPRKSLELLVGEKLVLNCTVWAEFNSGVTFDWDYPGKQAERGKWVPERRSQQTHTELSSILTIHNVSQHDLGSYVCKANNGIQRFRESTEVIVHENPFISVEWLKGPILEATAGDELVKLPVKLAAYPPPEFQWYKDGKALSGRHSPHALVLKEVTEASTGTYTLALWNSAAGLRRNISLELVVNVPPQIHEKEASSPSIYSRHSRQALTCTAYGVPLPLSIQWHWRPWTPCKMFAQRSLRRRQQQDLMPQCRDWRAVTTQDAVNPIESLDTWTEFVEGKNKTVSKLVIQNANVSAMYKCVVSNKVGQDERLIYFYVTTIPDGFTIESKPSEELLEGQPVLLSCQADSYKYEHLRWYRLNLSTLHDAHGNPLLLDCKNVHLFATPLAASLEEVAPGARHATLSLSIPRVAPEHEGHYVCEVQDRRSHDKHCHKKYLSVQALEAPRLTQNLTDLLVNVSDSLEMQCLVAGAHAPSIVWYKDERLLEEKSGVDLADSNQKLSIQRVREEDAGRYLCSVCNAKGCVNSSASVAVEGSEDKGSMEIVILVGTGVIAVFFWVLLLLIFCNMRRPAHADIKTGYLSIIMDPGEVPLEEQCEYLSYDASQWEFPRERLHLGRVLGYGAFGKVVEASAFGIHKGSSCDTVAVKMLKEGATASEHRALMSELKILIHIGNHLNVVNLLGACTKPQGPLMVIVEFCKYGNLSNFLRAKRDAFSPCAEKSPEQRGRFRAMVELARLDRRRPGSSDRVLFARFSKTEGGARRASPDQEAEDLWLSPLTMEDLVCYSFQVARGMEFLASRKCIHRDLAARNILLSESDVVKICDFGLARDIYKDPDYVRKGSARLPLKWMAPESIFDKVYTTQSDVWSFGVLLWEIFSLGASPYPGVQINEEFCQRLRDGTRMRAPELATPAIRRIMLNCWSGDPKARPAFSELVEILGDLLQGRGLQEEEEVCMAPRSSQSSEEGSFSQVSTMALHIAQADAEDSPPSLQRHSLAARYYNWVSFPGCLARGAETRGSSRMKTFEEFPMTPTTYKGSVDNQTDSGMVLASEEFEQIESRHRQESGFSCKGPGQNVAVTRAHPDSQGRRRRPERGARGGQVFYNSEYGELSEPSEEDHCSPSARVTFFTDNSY
Serine/threonine-protein kinase Nek7 (Homo sapiens), sequence (Q8TDX7 whole entry, looked up): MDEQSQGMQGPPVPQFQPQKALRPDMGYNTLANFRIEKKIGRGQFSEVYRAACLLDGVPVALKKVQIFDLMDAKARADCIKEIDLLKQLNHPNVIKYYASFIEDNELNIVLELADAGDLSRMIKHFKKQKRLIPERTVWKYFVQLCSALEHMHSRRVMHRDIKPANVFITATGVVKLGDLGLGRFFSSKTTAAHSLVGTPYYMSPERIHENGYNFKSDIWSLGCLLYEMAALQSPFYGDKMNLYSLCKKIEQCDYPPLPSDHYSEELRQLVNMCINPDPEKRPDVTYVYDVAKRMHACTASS
Serine/threonine-protein kinase Nek6 (Homo sapiens), sequence (Q9HC98 whole entry): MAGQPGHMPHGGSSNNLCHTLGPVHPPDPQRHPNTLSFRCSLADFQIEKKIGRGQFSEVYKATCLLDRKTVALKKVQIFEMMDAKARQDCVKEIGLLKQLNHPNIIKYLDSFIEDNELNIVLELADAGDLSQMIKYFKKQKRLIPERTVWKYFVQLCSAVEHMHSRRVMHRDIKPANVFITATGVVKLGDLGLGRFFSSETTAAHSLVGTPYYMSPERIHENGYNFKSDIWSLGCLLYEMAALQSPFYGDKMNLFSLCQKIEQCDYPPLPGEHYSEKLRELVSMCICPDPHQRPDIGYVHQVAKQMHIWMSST
Macrophage colony-stimulating factor 1 receptor (Homo sapiens), sequence (P07333 whole entry): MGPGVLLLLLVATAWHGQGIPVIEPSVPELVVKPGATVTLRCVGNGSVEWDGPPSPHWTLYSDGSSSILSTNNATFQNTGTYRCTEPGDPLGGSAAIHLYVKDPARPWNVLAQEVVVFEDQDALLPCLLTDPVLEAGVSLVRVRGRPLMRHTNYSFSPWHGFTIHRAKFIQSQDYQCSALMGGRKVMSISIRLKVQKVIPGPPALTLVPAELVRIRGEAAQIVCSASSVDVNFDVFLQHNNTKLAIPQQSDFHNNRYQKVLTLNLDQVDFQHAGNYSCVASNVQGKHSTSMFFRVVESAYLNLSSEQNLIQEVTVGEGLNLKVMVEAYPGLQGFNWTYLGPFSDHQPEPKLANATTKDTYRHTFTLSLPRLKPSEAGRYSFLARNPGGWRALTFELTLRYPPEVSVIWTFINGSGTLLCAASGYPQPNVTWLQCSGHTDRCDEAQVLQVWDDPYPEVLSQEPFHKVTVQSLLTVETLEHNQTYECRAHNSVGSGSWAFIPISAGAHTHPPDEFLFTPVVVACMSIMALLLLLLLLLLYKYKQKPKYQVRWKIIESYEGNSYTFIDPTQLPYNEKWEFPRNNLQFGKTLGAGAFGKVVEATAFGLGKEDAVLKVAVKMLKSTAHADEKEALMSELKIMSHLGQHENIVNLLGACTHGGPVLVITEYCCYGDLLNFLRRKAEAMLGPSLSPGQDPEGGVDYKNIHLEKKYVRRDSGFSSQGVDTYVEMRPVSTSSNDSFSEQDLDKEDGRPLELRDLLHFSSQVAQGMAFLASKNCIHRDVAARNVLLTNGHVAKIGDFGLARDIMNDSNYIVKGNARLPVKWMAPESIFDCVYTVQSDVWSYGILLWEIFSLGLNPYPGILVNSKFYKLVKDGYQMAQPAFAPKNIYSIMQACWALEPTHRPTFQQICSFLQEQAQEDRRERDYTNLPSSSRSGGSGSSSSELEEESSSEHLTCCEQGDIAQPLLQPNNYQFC
Serine/threonine-protein kinase PLK1 (Homo sapiens), sequence (P53350 whole entry): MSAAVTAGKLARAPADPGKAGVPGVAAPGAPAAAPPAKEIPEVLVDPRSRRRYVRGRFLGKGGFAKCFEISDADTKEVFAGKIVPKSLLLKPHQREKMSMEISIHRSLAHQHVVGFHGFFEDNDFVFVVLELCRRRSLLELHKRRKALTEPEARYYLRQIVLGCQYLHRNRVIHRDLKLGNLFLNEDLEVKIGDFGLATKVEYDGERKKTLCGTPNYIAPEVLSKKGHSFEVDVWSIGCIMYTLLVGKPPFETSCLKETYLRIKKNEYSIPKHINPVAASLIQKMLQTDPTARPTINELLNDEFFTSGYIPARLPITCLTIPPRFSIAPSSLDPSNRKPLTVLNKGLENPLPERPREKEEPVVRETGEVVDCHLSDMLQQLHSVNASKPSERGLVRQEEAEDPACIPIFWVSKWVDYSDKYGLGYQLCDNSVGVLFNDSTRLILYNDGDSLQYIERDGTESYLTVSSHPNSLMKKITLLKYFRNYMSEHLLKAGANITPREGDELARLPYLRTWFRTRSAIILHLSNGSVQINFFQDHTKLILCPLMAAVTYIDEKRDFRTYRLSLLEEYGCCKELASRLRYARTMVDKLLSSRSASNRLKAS

For the compound `COc1cc2ncn(-c3cc(OCc4ccccc4S(C)(=O)=O)c(C#N)s3)c2cc1OC`, the inhibition in assay [1] was 115%; in assay [2], 2.58%; in [3], 3%; in assay [4] it was 6.68%; in [5], 14.4%; in [6] it was 3.33%. For the same compound, the inhibition in assay [7] is -0.15%; in assay [8], 4.85%; in assay [9], 3.13%; in assay [10], 3.17%; in assay [11], 1.96%; in assay [12], 10%. The inhibition in assay [13] came to 47.5%; in assay [14], 5.84%; in [15], 23.9%; in [16] it was 26.8%; in assay [17], 73.4%; in assay [18], 6.26%. The values for the inhibition in assay [19] and in assay [20] were 33.2% and 30.9%, respectively.

Turning to `CCn1c(-c2nonc2N)nc2c(C#CC(C)(C)O)nc(OCCNC)cc21`, the inhibition was 46.6% in [1]; 1.96% in [2]; 2.74% in assay [3]; 5.33% in [4]; 2.6% in [5]; 2.62% in [6]. For the same compound, the inhibition in [7] worked out at 1.71%; in [8], 4.06%; in assay [9], 9.15%; in [10], 7.21%; in assay [11], 7.49%; in assay [12] it was 6.83%. Moreover, the inhibition in assay [13] is 8.02%; in assay [14], 7.19%; in [15] it was -0.49%; in assay [16], 1.76%; in assay [17], 11.6%; in assay [18] it was -0.38%. Besides, the figures for the inhibition in [19] and in [20] were 3.67% and 1.14%, respectively.
